According to PubChem BioAssay AID1159580 (chemical genetic matrix, 2015):
Screen size: about 5,500 compounds; about 2,000 (36%) were called active. Inconclusive results (about 18%) are left out. Rule as the data show it: active = normalized growth mostly below about 0.91 (no sharp cut-off); inconclusive = no clear call, values can overlap the other calls; inactive = mostly above about 0.92. Some of the results follow.

Assay: chemical genetic growth profiling, strain panel (AID 1159580);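 also: tested at 20 µM; growth read once vehicle control cultures reached saturation at 30 °C; 1 = growth at the plate median or of vehicle wells; lower values mean less growth of the strain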
Details: growth OD

Measured: normalized growth

CC(C)CCCC(C)[C@H]1CCC2C3CC=C4C[C@@H](O)CC[C@]4(C)C3CC[C@@]21C (some centres undefined)
inactive: S. cerevisiae deletion strains, locus YJR075W, strain HOC1, active compounds read low 1.02 | S. cerevisiae deletion strains, locus YKL009W, strain mrt4, active compounds read low 0.99 | S. cerevisiae deletion strains, locus YKL068W, active compounds read low 1 | S. cerevisiae deletion strains, locus YKL085W, strain MDH1 (second series), active compounds read low 0.999 | S. cerevisiae deletion strains, locus YKL085W, strain MDH1, active compounds read low 0.999 | S. cerevisiae deletion strains, locus YKL160W, strain elf1, active compounds read low 1.01 | S. cerevisiae deletion strains, locus YKL190W, strain CNB1, active compounds read low 1.01 | S. cerevisiae deletion strains, locus YKR001C, strain vps1, active compounds read low 0.985 | S. cerevisiae deletion strains, locus YKR026C, strain gcn3, active compounds read low 0.988 | S. cerevisiae deletion strains, locus YKR091W, strain srl3, active compounds read low 0.981 | S. cerevisiae deletion strains, locus YLL001W, strain dnm1, active compounds read low 1 | S. cerevisiae deletion strains, locus YLL026W, active compounds read low 0.993 | S. cerevisiae deletion strains, locus YLL041C, strain sdh2, active compounds read low 0.968 | S. cerevisiae deletion strains, locus YLR027C, strain aat2, active compounds read low 0.981 | S. cerevisiae deletion strains, locus YLR039C, strain RIC1, active compounds read low 1.02 | S. cerevisiae deletion strains, locus YLR058C, strain SHM2, active compounds read low 1.01 | S. cerevisiae deletion strains, locus YLR102C, strain apc9, active compounds read low 0.995 | S. cerevisiae deletion strains, locus YLR113W, strain HOG1, active compounds read low 1.04 | S. cerevisiae deletion strains, locus YLR221C, strain rsa3, active compounds read low 1.08 | S. cerevisiae deletion strains, locus YLR258W, strain gsy2, active compounds read low 1 | S. cerevisiae deletion strains, locus YLR262C, strain YPT6 (second series), active compounds read low 0.987 | S. cerevisiae deletion strains, locus YLR262C, strain YPT6, active compounds read low 1.02 | S. cerevisiae deletion strains, locus YLR268W, strain sec22, active compounds read low 0.963 | S. cerevisiae deletion strains, locus YLR320W, strain mms22, active compounds read low 1.01 | S. cerevisiae deletion strains, locus YLR330W, strain CHS5, active compounds read low 1.02 | S. cerevisiae deletion strains, locus YLR342W, strain FKS1 (second series), active compounds read low 1.02 | S. cerevisiae deletion strains, locus YLR342W, strain FKS1, active compounds read low 0.968 | S. cerevisiae deletion strains, locus YLR357W, strain rsc2, active compounds read low 0.983 | S. cerevisiae deletion strains, locus YLR370C, strain arc18, active compounds read low 0.974 | S. cerevisiae deletion strains, locus YLR371W, strain rom2, active compounds read low 0.988 | S. cerevisiae deletion strains, locus YLR384C, strain iki3, active compounds read low 0.97 | S. cerevisiae deletion strains, locus YLR418C, strain cdc73, active compounds read low 1 | S. cerevisiae deletion strains, locus YML016C, strain PPZ1, active compounds read low 1.01 | S. cerevisiae deletion strains, locus YML032C, strain rad52, active compounds read low 1 | S. cerevisiae deletion strains, locus YML120C, strain ndi1, active compounds read low 0.975 | S. cerevisiae deletion strains, locus YML124C, strain tub3, active compounds read low 0.999 | S. cerevisiae deletion strains, locus YMR058W, strain fet3, active compounds read low 0.972 | S. cerevisiae deletion strains, locus YMR078C, strain ctf18, active compounds read low 0.999 | S. cerevisiae deletion strains, locus YMR125W, strain sto1, active compounds read low 0.94 | S. cerevisiae deletion strains, locus YMR129W, active compounds read low 0.975 | S. cerevisiae deletion strains, locus YMR205C, strain PFK2, active compounds read low 1 | S. cerevisiae deletion strains, locus YMR223W, strain ubp8, active compounds read low 1.02 | S. cerevisiae deletion strains, locus YMR231W, strain pep5, active compounds read low 0.967 | S. cerevisiae deletion strains, locus YMR263W, strain SAP30, active compounds read low 1.02 | S. cerevisiae deletion strains, locus YMR307W, strain GAS1, active compounds read low 1.04 | S. cerevisiae deletion strains, locus YNL067W, strain RPL9B, active compounds read low 1 | S. cerevisiae deletion strains, locus YNL071W, strain lat1, active compounds read low 0.966 | S. cerevisiae deletion strains, locus YNL183C, strain NPR1, active compounds read low 0.962 | S. cerevisiae deletion strains, locus YNL209W, strain ssb2, active compounds read low 0.98 | S. cerevisiae deletion strains, locus YNL233W, strain BNI4, active compounds read low 1.02 | S. cerevisiae deletion strains, locus YNL248C, strain rpa49, active compounds read low 0.963 | S. cerevisiae deletion strains, locus YNL250W, strain rad50, active compounds read low 1.02 | S. cerevisiae deletion strains, locus YNL271C, strain bni1, active compounds read low 0.994 | S. cerevisiae deletion strains, locus YNL298W, strain CLA4, active compounds read low 0.995 | S. cerevisiae deletion strains, locus YNL307C, strain MCK1, active compounds read low 0.987 | S. cerevisiae deletion strains, locus YNL322C, strain KRE1 (second series), active compounds read low 0.964 | S. cerevisiae deletion strains, locus YNL322C, strain KRE1, active compounds read low 1.01 | S. cerevisiae deletion strains, locus YNR049C, strain mso1, active compounds read low 0.981 | S. cerevisiae deletion strains, locus YNR052C, strain pop2, active compounds read low 0.99 | S. cerevisiae deletion strains, locus YOL012C, strain htz1 0.694 | S. cerevisiae deletion strains, locus YOL147C, strain pex11, active compounds read low 0.99 | S. cerevisiae deletion strains, locus YOR001W, strain rrp6, active compounds read low 0.99 | S. cerevisiae deletion strains, locus YOR061W, strain CKA2, active compounds read low 1.01 | S. cerevisiae deletion strains, locus YOR069W, strain VPS5, active compounds read low 1.01 | S. cerevisiae deletion strains, locus YOR070C, strain gyp1, active compounds read low 1.07 | S. cerevisiae deletion strains, locus YOR080W, strain dia2, active compounds read low 0.991 | S. cerevisiae deletion strains, locus YOR083W, strain WHI5, active compounds read low 1.03 | S. cerevisiae deletion strains, locus YOR106W, strain vam3, active compounds read low 0.988 | S. cerevisiae deletion strains, locus YOR136W, strain idh2, active compounds read low 0.99 | S. cerevisiae deletion strains, locus YOR144C, strain elg1, active compounds read low 0.986 | S. cerevisiae deletion strains, locus YOR184W, strain ser1, active compounds read low 0.984 | S. cerevisiae deletion strains, locus YOR231W, strain MKK1, active compounds read low 1.03 | S. cerevisiae deletion strains, locus YOR265W, strain rbl2, active compounds read low 0.989 | S. cerevisiae deletion strains, locus YOR270C, strain vph1, active compounds read low 0.901 | S. cerevisiae deletion strains, locus YOR290C, strain snf2, active compounds read low 0.987 | S. cerevisiae deletion strains, locus YOR316C, strain cot1, active compounds read low 0.987 | S. cerevisiae deletion strains, locus YPL051W, strain arl3, active compounds read low 1.03 | S. cerevisiae deletion strains, locus YPL055C, strain LGE1, active compounds read low 1.03 | S. cerevisiae deletion strains, locus YPL078C, strain atp4, active compounds read low 0.98 | S. cerevisiae deletion strains, locus YPL106C, strain sse1, active compounds read low 0.999 | S. cerevisiae deletion strains, locus YPL240C, strain hsp82, active compounds read low 0.985 | S. cerevisiae deletion strains, locus YPL241C, strain CIN2, active compounds read low 1.01 | S. cerevisiae deletion strains, locus YPL256C, strain CLN2, active compounds read low 1.01 | S. cerevisiae deletion strains, locus YPR119W, strain clb2, active compounds read low 0.992 | S. cerevisiae deletion strains, locus YPR141C, strain kar3, active compounds read low 0.995 | S. cerevisiae deletion strains, locus YPR163C, strain tif3, active compounds read low 0.988 | S. cerevisiae deletion strains, locus YPR167C, strain met16, active compounds read low 0.995 | S. cerevisiae deletion strains, strain wtn01, active compounds read low 0.972 | S. cerevisiae strains, strain wild type, active compounds read low 1
